Records with an inconclusive call do not appear. The source made the active and inactive calls. The call rests on the fitted dose curve; in most records, active means well fitted inhibition curve with a large enough effect; inconclusive means small, poorly fitted or top-dose-only effect; inactive means flat fitted curve, though single readings scatter.
Assay: P-glycoprotein substrates identified in KB-8-5-11 adenocarcinoma cell line, qHTS therapeutic library screen (AID 1346987); further: nearly all actives have a fitted effect of over 65% in size
Details: KB-8-5-11 (P-gp overexpressing) viability, CellTiter-Glo, 72 h; series mostly up to 44.5 µM; activity change, negative = cytotoxicity: at the top concentration
Summary of the method: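 Compounds are pinned in dose-response onto KB-8-5-11 cells (500 cells/well, colchicine-free medium) and left 72 h at 37 degree C. CellTiter-Glo luminescence then yields AC50 values.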
On the % scale 0 is the no-effect control and ±100 the full control effect; potency means the concentration at half of the fitted maximal effect.

Q: For `O=C(O)c1cccc(S(=O)(=O)N2CCc3ccccc3C2)c1`, which “outcome” value is on record?
A: inactive

Q: With `C/C=C(\C)C(=O)OCC1OC(OC2OC(COC(=O)/C(C)=C/C)C(OC3OC(CO)C(OC(=O)/C(C)=C/C)C(OC(=O)/C(C)=C/C)C3O)C(O)C2O)C(O)C(O)C1OC1OC(CO)C(OC(=O)/C(C)=C/C)C(OC(=O)/C(C)=C/C)C1O` (configuration not stated) as the compound, how does the activity change, negative = cytotoxicity read?
A: 8.2% [at 9.29 µM] (inactive)

Q: Which Potency does the source give for `Cc1[nH]c2ccccc2c1C1=C(NCCc2ccc(F)cc2)C(=O)N(C)C1=O` here?
A: 16.4 µM (active)

Q: For `C/C=C1\[C@H](O[C@@H]2O[C@H](CO)[C@@H](O)[C@H](O)[C@H]2O)OC=C(C(=O)OC)[C@H]1CC(=O)OC[C@H]1O[C@@H](OCCc2ccc(O)cc2)[C@H](O)[C@@H](O)[C@@H]1O`, which “activity change, negative = cytotoxicity” value is on record?
A: -0.742% [at 17.3 µM] (inactive)

Q: With `COc1ncc(Nc2ncc([C@@H](C)N3CCN(S(C)(=O)=O)CC3)cc2-c2nc(C)nc(N)n2)cc1F` as the compound, how does the Potency read?
A: 6.51 µM (active)

Q: With `CCN1CCN(Cc2ccc(Nc3ncc(F)c(-c4cc(F)c5nc(C)n(C(C)C)c5c4)n3)nc2)CC1` as the compound, how does the Potency read?
A: 4.11 µM (active)

Q: Which Potency does the source give for `COc1ccc2[nH]c3c(-c4cccc5ccccc45)nccc3c2c1` here?
A: 0.92 µM (active)

Q: For `Nc1nc(-n2cc(C(=O)O)c(=O)c3cc(F)c(N4CC(O)C4)c(Cl)c32)c(F)cc1F`, which “activity change, negative = cytotoxicity” value is on record?
A: -8.8% (inactive)

Q: Which Potency does the source give for `CN(C)c1ccc2c(c1)OC(N)=C(C#N)C2c1cccc(C(F)(F)F)c1` (configuration not stated) here?
A: 0.326 µM (active)

Q: For `CCN(Cc1cccnc1)C(=O)CN(c1ccc(OC)nc1)S(=O)(=O)c1ccccc1C`, which “activity change, negative = cytotoxicity” value is on record?
A: -2.79% (inactive)

Q: With `O=C(O)c1ccc(OC2OC(CO)C(O)C(O)C2O)cc1` (configuration not stated) as the compound, how does the “activity change, negative = cytotoxicity” value read?
A: 0.976% (inactive)

Q: For `CC(CCC1(O)OC2CC3C4CCC5CC(O[C@@H]6O[C@H](CO)[C@@H](O)[C@H](O)[C@H]6O[C@@H]6O[C@@H](C)[C@H](O)[C@@H](O)[C@H]6O)C(O)CC5(C)C4CCC3(C)C2C1C)CO[C@@H]1O[C@H](CO)[C@@H](O)[C@H](O)[C@H]1O` (some centres not stated), which activity change, negative = cytotoxicity is on record?
A: 1.44% [at 9.29 µM] (inactive)

Q: For `OC[C@H]1O[C@@H](O[C@H]2[C@H](OCc3ccccc3)O[C@H](CO[C@@H]3OC[C@@H](O)[C@H](O)[C@H]3O)[C@@H](O)[C@@H]2O)[C@H](O)[C@@H](O)[C@@H]1O`, which “activity change, negative = cytotoxicity” value is on record?
A: 1.87% [at 17.3 µM] (inactive)

Q: For `CC(C)[N+]1(C)C2CCC1CC(OC(=O)C(CO)c1ccccc1)C2` (configuration not stated), which “activity change, negative = cytotoxicity” value is on record?
A: -11.6% (inactive)

Q: Which “outcome” value does the source give for `COC(=O)C1(C)CCC2(C(=O)O)CCC3(C)C(=CCC4C5(C)CC(O)C(OC6OCC(O)C(O)C6O)C(C)(CO)C5CCC43C)C2C1` (configuration not stated) here?
A: inactive [at 17.3 µM]

Q: Which Potency does the source give for `COc1ccc(F)cc1-c1cc(NC(=O)[C@@H]2CCCNC2)ncc1Cl` here?
A: 0.326 µM (active)

Q: Which “activity change, negative = cytotoxicity” value does the source give for `C=CC(C)(C)c1[nH]c2cc3c(cc2c1CC1NC(=O)C2CCCN2C1=O)C=CC(C)(C)O3` (configuration not stated) here?
A: 7.25% [at 17.3 µM] (inactive)

Q: Which “activity change, negative = cytotoxicity” value does the source give for `C/C=C/c1cc(OC)c2c(c1)[C@@H](C)[C@@H](c1ccc(O)c(OC)c1)O2` here?
A: -9.55% (inactive)

Q: With `CCCC1(c2ccccc2)NC(=O)N(CC(=O)N(C)Cc2c(F)cccc2Cl)C1=O` (configuration not stated) as the compound, how does the “activity change, negative = cytotoxicity” value read?
A: -35.4% (inactive)

Q: With `Nc1nc(Nc2ccc(S(N)(=O)=O)cc2)n(C(=S)Nc2c(F)cccc2F)n1` as the compound, how does the Potency read?
A: 1.16 µM (active)

Q: For `C/C(=C\C=C\C(C)C1CCC2(C)C3CCC4C(C)(C)C(=O)CCC45CC35CCC12C)C(=O)O` (configuration not stated), which “activity change, negative = cytotoxicity” value is on record?
A: 8.34% [at 17.3 µM] (inactive)

Q: Which “activity change, negative = cytotoxicity” value does the source give for `C=C1C(=O)O[C@H]2[C@H]1CC/C(C)=C/CC[C@@]1(C)O[C@@H]21` here?
A: -12.6% (inactive)

Q: With `C[C@@H]1C(=O)O[C@H]2[C@@H](O)C34[C@H]5C[C@@H](C(C)(C)C)C36[C@@H](OC(=O)[C@@H]6O)O[C@@]4(C(=O)O5)[C@@]12O` (some centres not stated) as the compound, how does the “activity change, negative = cytotoxicity” value read?
A: -8.69% (inactive)

Q: With `C/C(=C\CC[C@@H](C)[C@H]1CC(O)[C@@]2(C)C3CC[C@H]4C(C)(C)[C@@H](OC5OCC(O)C(O)C5OC5OC(CO)C(O)C(O)C5O)CC[C@@]45C[C@@]35CC(O)[C@]12C)C(=O)O` (some centres not stated) as the compound, how does the “outcome” value read?
A: inactive [at 17.3 µM]

Q: For `C=C1CCC2C(C)(C)CCC[C@]2(C)[C@H]1C/C=C(\CO)C(=O)C(=O)O` (some centres not stated), which “activity change, negative = cytotoxicity” value is on record?
A: -9.08% (inactive)

Q: With `CC/C=C/CC1=C(CCCCC(CCC(=O)O)OC(C)=O)CCC1=O` (configuration not stated) as the compound, how does the “activity change, negative = cytotoxicity” value read?
A: -17.4% (inactive)

Q: With `CC1=CC(=O)[C@H]2C(C)(C)CCC[C@]2(C)[C@@]1(O)CO` as the compound, how does the “activity change, negative = cytotoxicity” value read?
A: 6.19% (inactive)
